The record followed here is PubChem BioAssay (NCI).

Common to all, as to assay: NCI-60 one-dose screen, 48 h (100 = growth as untreated, 0 = no growth, -100 = all killed)
Details in all cases: 10 µM unless noted

Assay [1] has as its system HCT-15 colon.
For assay [2], the system named is HT29 colon.
Assay [3] deals with SNB-75 CNS.
In assay [4] the test system is SNB-19 CNS.
Assay [5] deals with U251 CNS.
Assay [6] relates to PC-3 prostate.
The test system of assay [7] is SK-MEL-5 melanoma.
The subject of assay [8] is UACC-62 melanoma.
In assay [9] the test system is LOX IMVI melanoma.
The test system of assay [10] is SK-MEL-28 melanoma.
Assay [11] relates to EKVX NSCLC.
Assay [12] relates to SN12C renal.
Assay [13] concerns UO-31 renal.
The subject of assay [14] is TK-10 renal.
The subject of assay [15] is ACHN renal.
Assay [16] relates to CAKI-1 renal.
Assay [17] concerns A498 renal.
The test system of assay [18] is CCRF-CEM leukemia.
Assay [19] deals with MOLT-4 leukemia.

This is part of a sample that, as a whole, favours compounds with a hit. Of some 83,000 tested, about 20% had one in any assay.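 Single-concentration screen, 48 h exposure, 96-well plates. Endpoint: percent growth. Below 10 = active.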 Unmarked numbers belong to inactive results. Active and inactive are the calls of the source.

Turning to `CNC(=O)c1nn(C)c2c1C(C)(C)Cc1cnc(Nc3ccc(N4CCN(C)CC4)cc3)nc1-2`, the growth in assay [1] is 3.12% (active); in assay [2], -16.2% (active); in assay [3], -20.6% (active); in assay [4], 12.3%; in assay [5], 8.54% (active); in [6], 7.92% (active). Besides, the growth in [7] was 7.31% (active); in assay [8], -9.49% (active); in [9] it was 5.27% (active); in assay [10], 16.2%; in assay [11] it was 5.74% (active); in [12], 11.3%. The growth is -8.73% (active) in assay [13]; -12.5% (active) in assay [14]; 9.62% (active) in [15]; 7.68% (active) in [16]; -61.6% (active) in assay [17]; 10.4% in [18]. Also, the growth in [19] was 2.29% (active).
Regarding `Cc1cc(Nc2ncnc3ccc(NC4=NC(C)(C)CO4)cc23)ccc1Oc1ccn2ncnc2c1`, the growth in [1] is 47.9%; in assay [2], 5.46% (active); in [3], 39%; in assay [4] it was 44.3%; in assay [5], 36.2%; in [6] it was 41.3%. Besides, the growth in [7] was 19.2%; in assay [8] it was 14.3%; in [9], 11.2%; in [10], 12.9%; in [11], 41.6%; in assay [12], 33.1%. Also, the growth in assay [13] is 14.9%; in [14], 1.72% (active); in assay [15], 21.1%; in [16], 13.8%; in assay [17] it was -16% (active); in assay [18] it was 11.7%. For the same compound, the growth in assay [19] is 16.7%.
For `COc1cccc(NC(=O)Nc2ccc(Nc3ncnc4sc5c(c34)CCN(C(=O)CCl)C5)cc2)c1`, the growth is 118% in assay [1]; 90.2% in assay [2]; 86.4% in [3]; 102% in assay [4]; 95.5% in [5]; 90.7% in assay [6]. The growth in [7] is 106%; in assay [8], 94.8%; in assay [9], 94.1%; in [10] it was 117%; in assay [11], 109%; in assay [12], 96.3%. The growth was 66.6% in assay [13]; 122% in assay [14]; 88.7% in assay [15]; 94.2% in [16]; 93.1% in assay [17]; 88.4% in [18]. Besides, the growth in [19] was 92.8%.
For the compound `O=C(Nc1ccc(Nc2ncnc3sc4c(c23)CCOC4)cc1)Nc1ccc(Cl)c(C(F)(F)F)c1`, the growth is 98.9% in assay [1]; 81.1% in assay [2]; 69.1% in [3]; 110% in assay [4]; 99.9% in [5]; 60.8% in [6]. Further, the growth in assay [7] is 98.1%; in assay [8] it was 93.4%; in assay [9], 99.9%; in assay [10], 95.1%; in assay [11], 105%; in assay [12], 105%. In addition, the growth in [13] is 115%; in assay [14], 109%; in assay [15], 86.6%; in assay [16] it was 107%; in [17], 89.5%; in assay [18], 86.7%. In addition, in assay [19], the growth is 74.4%.
For `COc1cc2c(Oc3ccc(NC(=O)C4(C(=O)Nc5ccc(F)cc5)CC4)cc3F)ccnc2cc1OCCCN1CCOCC1`, the growth was -26% (active) in assay [1]; -59.2% (active) in assay [2]; -96.9% (active) in assay [3]; 10.6% in assay [4]; -57.8% (active) in [5]; 7.39% (active) in assay [6]. The growth in assay [7] was -96.1% (active); in assay [8], -67.8% (active); in assay [9], -89.5% (active); in assay [10], -78.2% (active); in [11] it was 25.9%; in [12] it was 14.5%. Further, the growth in assay [13] was -74.4% (active); in assay [14], -5.46% (active); in assay [15], -4.14% (active); in [16] it was -69% (active); in assay [17] it was -92.4% (active); in [18] it was -3.58% (active). In addition, the growth in assay [19] is -9.06% (active).
`CC/C(=C(\c1ccc(OCCN2CCCCCCC2)cc1)c1ccc(OC(=O)C2CCCCC2)cc1)c1ccc(Cl)cc1`: the growth is 94.3% in [1]; 86.9% in assay [2]; 99.7% in assay [3]; 110% in [4]; 98.9% in assay [5]; 91.4% in assay [6]. The growth was 102% in [7]; 108% in assay [8]; 102% in assay [9]; 96.3% in [10]; 105% in assay [11]; 93.6% in [12]. The growth in [13] is 73.8%; in assay [14], 110%; in [15], 97.2%; in assay [16] it was 93.8%; in assay [17], 63.7%; in assay [18] it was 88.9%. Also, in assay [19], the growth was 88.9%.
In the case of `COc1ccc(Cl)c(Nc2nc3ccccc3nc2NS(=O)(=O)c2cccc(NC(=O)C(C)(C)N)c2)c1`, the growth in [1] was 44.9%; in [2], 27.7%; in assay [3], -20.2% (active); in assay [4], 63.9%; in [5] it was 35%; in assay [6], 22.3%. For the same compound, the growth was 57.1% in assay [7]; 36.5% in assay [8]; 25.8% in [9]; 53.1% in assay [10]; 48.5% in [11]; 51.2% in assay [12]. For the same compound, the growth is 8.83% (active) in assay [13]; 29.8% in assay [14]; 40.3% in assay [15]; 29% in assay [16]; -33.2% (active) in assay [17]; 46.9% in assay [18]. Further, the growth in assay [19] was 13.4%.
In the case of `C/C(=C(/c1ccc(Cl)cc1)c1ccc(OCCN2CCCC2)cc1)c1ccccc1`, the growth was 8.01% (active) in [1]; 4.46% (active) in [2]; 86.1% in assay [3]; 80.7% in assay [4]; 63.9% in [5]; 64.5% in [6]. The growth was 14.9% in assay [7]; 48.9% in assay [8]; 30.6% in assay [9]; 62% in assay [10]; 55.2% in assay [11]; 80.8% in assay [12]. Also, the growth in [13] was 63%; in [14] it was 87.7%; in assay [15] it was 82.9%; in assay [16], 81.8%; in [17], 77.6%; in assay [18], 59.2%. In addition, the growth in [19] is 68.7%.
`CCN(CC)CCN1C(=O)c2cccc3c(-c4ccc5c(c4)ncn5C4CCCCC4)ccc(c23)C1=O`: the growth in assay [1] was 8.61% (active); in [2], 0.739% (active); in assay [3] it was 4.41% (active); in assay [4] it was 32.6%; in assay [5], 14.7%; in [6] it was 5.21% (active). Further, the growth in [7] is -96.6% (active); in assay [8], 22%; in assay [9], -81.6% (active); in assay [10] it was -38.2% (active); in [11] it was 15.6%; in assay [12], 23.8%. The growth was -23.7% (active) in assay [13]; 32.1% in assay [14]; 10% in assay [15]; 19.7% in assay [16]; -11.6% (active) in assay [17]; 11.4% in [18]. In addition, the growth in assay [19] was -9.62% (active).
Regarding `Cc1c(N)ccc(-c2ccc(N)c(C)c2S(=O)(=O)O)c1S(=O)(=O)O`, the growth is 111% in assay [1]; 111% in [2]; 101% in assay [3]; 112% in assay [4]; 106% in assay [5]; 98.4% in assay [6]. Moreover, the growth in assay [7] was 110%; in assay [8] it was 105%; in assay [9], 98.6%; in assay [10], 115%; in [11] it was 111%; in [12], 106%. The growth in assay [13] was 88%; in [14], 98.6%; in assay [15], 108%; in [16], 116%; in [17], 100%; in assay [18], 102%. Moreover, the growth in assay [19] is 102%.
For `CO[C@H]1C[C@@H]2CC[C@@H](C)[C@@](O)(O2)C(=O)C(=O)N2CCCC[C@H]2C(=O)O[C@H]([C@H](C)C[C@@H]2CC[C@@H](OP(C)(C)=O)[C@H](OC)C2)CC(=O)[C@H](C)/C=C(\C)[C@@H](O)[C@@H](OC)C(=O)[C@H](C)C[C@H](C)\C=C/C=C/C=C/1C`, the growth in [1] is 47.6%; in assay [2], 40.3%; in [3], 17.6%; in assay [4], 53%; in assay [5] it was 40.4%; in assay [6] it was 42.2%. For the same compound, the growth in [7] was 51.6%; in assay [8], 39.5%; in [9], 42.7%; in [10] it was 54.4%; in [11], 49.8%; in assay [12], 53.9%. Moreover, the growth in assay [13] was 27.3%; in assay [14], 46%; in assay [15], 54.4%; in assay [16], 50.1%; in [17], 2.06% (active); in [18], 37.2%. Also, the growth in assay [19] is 28.8%.
Consider `Nc1c(Cl)cccc1[N+](=O)[O-]`, for which the growth was 104% in assay [1]; 111% in assay [2]; 104% in [3]; 103% in [4]; 103% in assay [5]; 98.4% in [6]. Further, the growth is 104% in assay [7]; 101% in [8]; 103% in assay [9]; 106% in assay [10]; 104% in assay [11]; 103% in assay [12]. In addition, the growth in [13] was 90.4%; in assay [14], 125%; in [15] it was 104%; in [16], 104%; in assay [17] it was 101%; in assay [18], 101%. Further, the growth in assay [19] was 99.6%.
